# Data: PubChem BioAssay (NCI)
# The panel holds about 83,000 compounds, 20% with a hit somewhere; the sample as a whole holds those more often.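 Single-dose data. Exposure time 48 hours. Values below 10 considered active.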 Active and inactive are the calls of the source.
# System: EKVX NSCLC
# Assay: NCI-60 one-dose screen, 48 h (100 = growth as untreated, 0 = no growth, -100 = all killed)
# Settings: 10 µM unless noted
# Experimental: Growth inhibition of the EKVX human Non-Small Cell Lung tumor cell line is measured as a screen for anti-cancer activity. Cells are grown in 96 well plates and exposed to the test compound for 48 hours. Compounds are tested at a single concentration, which is 10^-5 M for most compounds. The reported endpoint is percent growth (GI% or GIPRCNT), where numbers from 0 - 100% represent growth inhibition, and numbers from -100% - 0 represent cell death. For example, a value of 40 represents 60% growth inhibition. A value of 0 means no net growth occurred over the course of the experiment. A value of -40 indicates 40% of cells at the beginning of the experiment died by the end of the experiment. A value of -100 means all cells are dead at the end of the experiment.
# NCI-60 Human Tumor Cell Lines Screen was performed using the standard one-dose NCI protocol, which is described in more detail at https://dtp.cancer.gov/discovery_development/nci-60/default.htm.
# Compounds with GIPRCNT values below 10 were considered active. Activity score was based on GIPRCNT using the following formula: […]
# Score is 0 for GIPRCNT values of 100 or above, 50 for GIPRCNT values of 0, and 100 for GIPRCNT values of -100.
row,Structure (SMILES),growth
1,COC(=O)CCCCCN=Cc1c(O)c(O)c(C(C)C)c2cc(C)c(-c3c(C)cc4c(C(C)C)c(O)c(O)c(C=NCCCCCC(=O)OC)c4c3O)c(O)c12,21.7% (inactive)
2,NC(=O)c1cccc(N2Cc3ccccc3OC3=C2C(=O)c2c(O)ccc(O)c2C3=O)c1,-0.27% (active)
3,CC(CCc1ccccc1)NC(=O)c1n[nH]c(=O)c2ccccc12 (stereo not given),105% (inactive)
4,O=C(Nc1ccc(I)cc1)c1cc([N+](=O)[O-])ccc1O,39.7% (inactive)
5,Clc1nc(Cl)c2ncn(C/C=C/Cn3cnc4c(Cl)nc(Cl)nc43)c2n1,86.6% (inactive)
6,C=C1C(=O)O[C@H]2[C@H]1CC/C(COC(=O)NCc1ccc(OC)cc1)=C\CC[C@@]1(C)O[C@@H]21,75.9% (inactive)
7,CC(C)N(Cc1ccc(CN(C(=O)CCl)C(C)C)cc1)C(=O)CCl,82.6% (inactive)
8,COc1ccccc1OCC(=O)Nc1sc2c(c1C(N)=O)CCC2,99.9% (inactive)
9,COc1ncc(-c2ccc3ncnc(Nc4cccc(Cl)c4)c3c2)cc1NS(=O)(=O)CCN1CCOCC1,-20.7% (active)
10,O=C1NC(Cc2c[nH]c3ccccc23)C(=O)N1Cc1ccc(Cl)cc1 (stereo not given),103% (inactive)
11,CC/C=C\C/C=C\C[C@H]1C/C=C2/C(=O)C=C[C@H]2C/C=C\CCC(=O)O1,18.3% (inactive)
12,O=c1oc2c([nH]c3ccc4ccccc4c32)c2ccccc12,85.4% (inactive)
13,CC/C=C\C[C@H]1C/C=C2/C(=O)C(Cl)=C[C@@H]2C/C=C\CCCC(=O)O1,-82% (active)
14,CSc1nc(-c2cc3ccccc3o2)cc(-c2ccc(Cl)cc2)c1C#N,73.7% (inactive)
15,CCCCC[C@@H]1Cc2cc(O)c(C(=O)O)c3c2[C@H](C[C@@]2(CCCO2)O3)O1,108% (inactive)
16,COc1ccc2c(c1)C(C)Cc1c(N(C)C)ncnc1N2C (stereo not given),41.2% (inactive)
17,O=C(NCCc1c[nH]c2ccccc12)C1Cc2ccccc2CN1C(=O)c1ccco1 (stereo not given),102% (inactive)
18,COc1cc(C(=O)CCCl)ccc1O,93.7% (inactive)
19,Nc1cc2c(cc1N)-c1cc(N)c(N)cc1C2,89.2% (inactive)
20,CCO/C=N/NC(=O)c1ccncc1,102% (inactive)

row,Structure (SMILES),growth
1,CNC(=O)c1cc(Oc2ccc3c(c2)sc2nc(-c4ccc(Cl)cc4)cn23)ccn1,80.9% (inactive)
2,CCN(CC)CCSc1c2ccc(Cl)cc2nc2ccc(OC)cc12,97.1% (inactive)
3,CCCCCCCCCCCCCCCCCCOc1cccc(CCOP(=O)(O)OCC[N+](C)(C)C)c1,97% (inactive)
4,CCCS(=O)(=O)c1nc(NC2CC2)cc(-c2ccc3c(ccn3C3CC(C)(C)NC(C)(C)C3)c2)n1,22.6% (inactive)
5,COc1ccc(N=C2NN=C(c3ccc(F)cc3)CS2)cc1OC,99% (inactive)
6,C=CCOc1ccc(/C(O)=C2\C(=O)C(=O)N(c3nccs3)C2c2ccccc2F)cc1 (stereo not given),133% (inactive)
7,COc1cccc2cc(-c3cc4ccccc4[nH]3)c(=NC(=O)c3ccc(Cl)cc3)oc12,77.9% (inactive)
8,O=C(Nc1ccc(I)cc1)c1cccc([N+](=O)[O-])c1O,8.49% (active)
9,N#CC1=C(N)n2nc(-c3ccncc3)nc2NC1c1cccc2ccccc12 (stereo not given),71.7% (inactive)
10,CCN1C(=O)N(CC)C2C1NN=c1s/c(=C\c3cccc(F)c3)c(=O)n12 (stereo not given),64.3% (inactive)
11,COc1ccc(/C=C/C(=O)/C=C/c2cc3ccc(Cl)cc3[nH]c2=O)cc1,84.7% (inactive)
12,CC1(C)OC2COC3(C(=O)O)OC(C)(C)OC3C2O1 (stereo not given),97% (inactive)
13,O=C(O)C(=Cc1c2ccccc2cc2ccccc12)C(=O)O,104% (inactive)
14,CS(=O)(=O)N(c1cc(-c2ccc3ncnc(Nc4cccc(Cl)c4)c3c2)cnc1Cl)S(C)(=O)=O,-3.18% (active)
15,COC(=O)CCCCN=Cc1c(O)c(O)c(C(C)C)c2cc(C)c(-c3c(C)cc4c(C(C)C)c(O)c(O)c(C=NCCCCC(=O)OC)c4c3O)c(O)c12,14.4% (inactive)
16,O=C1Nc2cc(Cl)ccc2Oc2cc(Oc3ccccc3)ccc21,72% (inactive)
17,CCOP(=O)(CCN1CCN(CCCCCOc2cc3c(cc2OC)C(=O)N2CCC[C@H]2C=N3)CC1)OCC,98.2% (inactive)
18,CCN(CC)CCCNc1nc(C)cc(Nc2ccc3nc(C)cc(N)c3c2)n1,96.2% (inactive)
19,CC1CCN(C(=O)CSc2nc3sc4c(c3c(=O)[nH]2)CCCC4)CC1,98.9% (inactive)
20,CC1Cc2c(N(C)C)ncnc2N(C)c2ccc(Cl)cc21 (stereo not given),29.3% (inactive)
